These results are taken from PubChem BioAssay.

Unmarked numbers belong to inactive results. No rule for the calls is given here.

One may read the inhibition as the share of the control response that was lost under treatment.

In this experiment the target is Pantothenate synthetase (Mycobacterium tuberculosis (strain ATCC 25618 / H37Rv)) (UniProt P9WIL5). The experiment can be described thus: Recombinant Mtb pantothenate synthetase (PanC) inhibitors, coupled enzyme, confirmatory (AID 375).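 Also: 0% = full reaction with vehicle and 100% = no enzyme background.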 As to conditions: coupled enzyme assay; at 10 µM, stronger effect = higher value.
Pantothenate synthetase (Mycobacterium tuberculosis (strain ATCC 25618 / H37Rv)), sequence (P9WIL5 whole entry, looked up): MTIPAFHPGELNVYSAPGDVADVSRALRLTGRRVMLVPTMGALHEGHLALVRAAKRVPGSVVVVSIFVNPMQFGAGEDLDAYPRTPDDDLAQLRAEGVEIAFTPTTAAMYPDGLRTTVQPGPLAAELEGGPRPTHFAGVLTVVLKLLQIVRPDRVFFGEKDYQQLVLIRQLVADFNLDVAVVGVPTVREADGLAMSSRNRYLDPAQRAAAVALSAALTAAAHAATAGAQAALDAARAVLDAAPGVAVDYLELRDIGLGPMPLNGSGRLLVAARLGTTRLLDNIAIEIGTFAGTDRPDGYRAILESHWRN
In the case of `COCCn1c(CN(Cc2ccccc2)Cc2ccccc2)nc2c1c(=O)n(C)c(=O)n2C`, the inhibition was 0%. As to `N#Cc1ccc(CSc2nnc(-c3cccs3)n2-c2ccccc2)cc1`, the inhibition was 0%. As for `O=S(=O)(Nc1cccnc1)c1cc(Cl)ccc1Cl`, the inhibition is 0%.

In the case of `COc1ccc(CNc2oc(-c3cccc4ccccc34)nc2C#N)cc1`, the inhibition was 0%. As for `Cc1nc2c(-c3ccccc3)c(C)nn2c(C)c1CCC(=O)O`, the figure is 0%; as for `COc1cc(CC(=O)NCc2ccc3c(c2)OCO3)cc(OC)c1OC`, 1%; as for `Cc1ccc(Cl)c(Nc2ccccc2C(=O)O)c1Cl`, 0%. `COC(=O)C1=C(C)NC(C)=C(C(=O)OC)C1c1ccccc1[N+](=O)[O-]`: the inhibition was 0%. `CC(=O)c1ccc(NC2OC(C)C(O)C(O)C2O)cc1` (stereo not drawn): the inhibition is 3%.

In the case of `CCC1Oc2ccccc2N(CC(=O)Nc2ccc(OC)cc2OC)C1=O` (stereo not drawn), the inhibition is 0%. For `O=C(CN1C(=O)c2ccccc2S1(=O)=O)Nc1ccc(S(=O)(=O)N2CCCCCC2)cc1`, the inhibition is 6%.

`Cc1cc(C)n(-c2ccc(C(=O)Oc3ccc4c(c3)OCO4)cc2)n1`: the inhibition was 1%.

Turning to `Cc1cc(C(=O)Nc2cccnc2)no1`, the inhibition is 0%. Turning to `CN(CC(=O)N1CCN(c2ccccn2)CC1)S(=O)(=O)c1ccc2ccccc2c1`, the inhibition is 0%. Take `CCN(CC)S(=O)(=O)c1ccc(NC2c3ccccc3C(=O)N2CCN2CCOCC2)cc1` (stereo not drawn): the inhibition is 0%. Regarding `Cc1ccccc1Cn1ccc(NC(=O)c2onc(C)c2Cl)n1`, the inhibition was 0%.

As for `CCCn1c(C)nc2c(c1=O)c1nc3ccccc3nc1n2CCc1ccccc1`, the inhibition was 4%.

In the case of `O=C(CSc1ccccc1C(=O)NCCCN1CCCC1=O)NCc1ccco1`, the inhibition is 5%.

Consider `CCN1C(=O)OC2(CCCCC2)C1(C)O` (stereo not drawn), for which the inhibition is 0%.

Consider `COc1cccc(NC(=O)N2CCCC2C(=O)NC(C)C)c1` (stereo not drawn), for which the inhibition was 0%. `Cc1c(C)[n+](=O)c2c(n1[O-])CCCCC2`: the inhibition was 1%. As to `CCC(=O)c1ccc(OCC(O)CN2CCN(S(=O)(=O)N3CCCCC3)CC2)cc1` (stereo not drawn), the inhibition was 1%. Take `CCOC(=O)C1=C[C@]2(CC)CCCN3CCc4c(n1c1ccccc41)[C@@H]32`: the inhibition was 4%.
